Consider 37 compounds from PubChem BioAssay (NCATS).

“And” between values parts separate entries of the source, which are not always exact repeats. Identical values can stand only once. A number with no mark means an inactive call. Inconclusive results are not listed. The source made the active and inactive calls. Unless noted, calls come from the whole dose curve.

For assay [1], the target named is Bile acid receptor (Homo sapiens) (UniProt Q96RI1). The experiment in a line: qHTS assay for small molecule agonists of farnesoid X receptor signaling (AID 588527).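 Note: series mostly up to about 77 µM; 0% = vehicle basal and 100% = reference agonist.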 The settings on record: HEK293T FXR-UAS-bla, beta-lactamase ratio, 16 h; hits give high values. An outline of the steps: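 FXR-UAS-bla HEK293T cells (10% dialyzed FBS) preincubated 5-7 h at 37 C, then compounds at up to 92 uM for 16 h at 37 C. CCF4 beta-lactamase read-out after 2 h RT. Normalized to chenodeoxycholic acid (100 uM) and DMSO; Hill fit gave EC50 and efficacy.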
Bile acid receptor (Homo sapiens), sequence (Q96RI1 whole entry, looked up): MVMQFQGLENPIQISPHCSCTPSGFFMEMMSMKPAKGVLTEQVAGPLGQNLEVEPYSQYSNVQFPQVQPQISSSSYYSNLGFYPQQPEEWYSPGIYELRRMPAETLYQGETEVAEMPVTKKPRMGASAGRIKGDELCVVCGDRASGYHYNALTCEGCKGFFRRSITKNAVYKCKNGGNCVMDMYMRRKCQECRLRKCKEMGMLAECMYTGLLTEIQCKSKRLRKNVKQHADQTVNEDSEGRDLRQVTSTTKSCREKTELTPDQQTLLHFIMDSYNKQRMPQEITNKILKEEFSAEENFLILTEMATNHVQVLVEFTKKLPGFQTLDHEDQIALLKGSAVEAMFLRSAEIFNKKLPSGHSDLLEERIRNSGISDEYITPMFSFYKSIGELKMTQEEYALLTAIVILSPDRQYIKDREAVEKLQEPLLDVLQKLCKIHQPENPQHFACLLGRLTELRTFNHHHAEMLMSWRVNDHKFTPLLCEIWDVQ
(qHTS replaces the single test concentration by a dilution series.)

Assay [2] concerns the target DNA dC->dU-editing enzyme APOBEC-3G (Homo sapiens) (UniProt Q9HC16). Briefly: qHTS for inhibitors of Vif-A3G interactions: Validation (AID 588379; active = well fitted inhibition curve with a large enough effect; note: 0% is about no effect). The method in brief: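 Yellow fluorescence (Ex 488, Em 500-530) of Vif-coexpressing HeLa A3G-eYFP cells, scanned by Acumen cytometer, reports blocked A3G degradation. Cells plated at 700/well overnight at 37 deg C before compound addition, then a further overnight compound incubation at 37 deg C.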

Assay [3] has as its target Estrogen receptor (Homo sapiens) (UniProt P03372). Briefly: qHTS assay for small molecule agonists of estrogen receptor alpha signaling (AID 588514).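 For activation: 0% = vehicle only and 100% = reference agonist.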 Note: nearly all actives have a fitted effect of over 70% in size. Note: potency is the fitted concentration of half-maximal effect. An outline of the steps:
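EC50 and efficacy came from Hill fits of beta-lactamase reporter signal (CCF4 dye, 2 h at room temperature) scaled between DMSO and 20 nM 17-beta-estradiol. Agonist mode: HEK293 ER-alpha-UAS-bla cells in charcoal/dextran-stripped serum medium, 18 h compound exposure at 37 C.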

Assay [4] has as its target Androgen receptor (Homo sapiens) (UniProt P10275). Briefly: qHTS assay for small molecule agonists of androgen receptor signaling (AID 588515; active = well fitted curve in the direction sought with a large enough effect in the signal ratio, with a control signal flat; the % refers to the signal ratio; note: potency is the fitted concentration of half-maximal effect; for activation: % is set by controls: 0 for no effect and ±100 for the full control effect). The following applies: AR-UAS-bla HEK293, beta-lactamase ratio, agonist 16 h; activation: hits give high values. An outline of the steps:
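Stimulation of an AR-responsive β-lactamase reporter in GripTite HEK293 cells was measured after 16 h compound exposure at 37 °C, via CCF4 fluorescence after 2 h RT. EC50 from Hill fits, normalized to R1881 at 30 nM.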

Assay [5] shares this target. The experiment in a line: qHTS assay for small molecule antagonists of androgen receptor signaling (AID 588516; active = well fitted curve in the direction sought with a large enough effect in the signal ratio, with a control signal flat, not every such curve was filed as active; the % refers to the signal ratio; note: % is set by controls: 0 for no effect and ±100 for the full control effect). An outline of the steps:
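Antagonist mode: inhibition of R1881-stimulated (10 nM final) bla reporter in GeneBLAzer AR HEK 293 cells, 16 h at 37C, compounds titrated. IC50 and efficacy from Hill-equation fits of 405/460–530 nm FRET ratios.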

The target of assay [6] is Ubiquitin carboxyl-terminal hydrolase 1 (Homo sapiens) (UniProt O94782). The experiment in a line: Inhibitors of USP1/UAF1: Pilot qHTS (AID 504865; active = well fitted inhibition curve with a large enough effect; note: nearly all actives have a fitted effect of over 35% in size; note: potency is the fitted concentration of half-maximal effect). An outline of the steps: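 Deubiquitinase activity followed as kinetic rhodamine fluorescence release from 150 nM Ub-Rho. 1 nM USP1/UAF1 with compound, after 15 min room-temperature preincubation, in HEPES pH 7.8 buffer containing TCEP, EDTA, BSA and Tween-20.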
Ubiquitin carboxyl-terminal hydrolase 1 (Homo sapiens), sequence (O94782 whole entry, looked up): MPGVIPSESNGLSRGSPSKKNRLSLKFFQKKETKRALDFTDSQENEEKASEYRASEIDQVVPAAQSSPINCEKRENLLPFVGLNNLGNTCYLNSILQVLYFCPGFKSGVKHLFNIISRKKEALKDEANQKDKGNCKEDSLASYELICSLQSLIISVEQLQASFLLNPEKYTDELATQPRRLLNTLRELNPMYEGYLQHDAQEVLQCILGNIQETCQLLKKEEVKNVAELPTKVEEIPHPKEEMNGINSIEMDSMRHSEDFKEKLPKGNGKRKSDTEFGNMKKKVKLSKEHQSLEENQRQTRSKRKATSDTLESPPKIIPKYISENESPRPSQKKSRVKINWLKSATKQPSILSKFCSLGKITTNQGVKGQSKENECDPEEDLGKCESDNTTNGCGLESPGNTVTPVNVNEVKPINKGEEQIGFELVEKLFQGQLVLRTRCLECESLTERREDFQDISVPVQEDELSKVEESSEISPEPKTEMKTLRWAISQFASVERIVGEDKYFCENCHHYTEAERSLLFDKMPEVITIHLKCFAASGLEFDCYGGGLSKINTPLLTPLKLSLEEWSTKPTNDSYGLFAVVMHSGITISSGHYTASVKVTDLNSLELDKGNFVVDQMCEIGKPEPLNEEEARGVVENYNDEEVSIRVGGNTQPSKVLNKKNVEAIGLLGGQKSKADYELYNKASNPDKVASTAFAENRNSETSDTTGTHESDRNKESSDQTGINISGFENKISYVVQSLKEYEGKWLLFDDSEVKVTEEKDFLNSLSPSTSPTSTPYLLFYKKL

The target in assay [7] is Bile acid receptor (Homo sapiens) (UniProt Q96RI1). The experiment in a line: qHTS assay for small molecule antagonists of farnesoid X receptor signaling (AID 588526). Note: potency is the fitted concentration of half-maximal effect. The method in brief: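 Beta-lactamase reporter antagonist mode: HEK293T FXR-UAS-bla cells, titrated compound, CDCA stimulation, 16 h 37 C, CCF4 dye 2 h RT. Data normalized to CDCA 50 uM and DMSO; Hill-fit IC50.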

Estrogen receptor (Homo sapiens), sequence (P03372 whole entry, looked up): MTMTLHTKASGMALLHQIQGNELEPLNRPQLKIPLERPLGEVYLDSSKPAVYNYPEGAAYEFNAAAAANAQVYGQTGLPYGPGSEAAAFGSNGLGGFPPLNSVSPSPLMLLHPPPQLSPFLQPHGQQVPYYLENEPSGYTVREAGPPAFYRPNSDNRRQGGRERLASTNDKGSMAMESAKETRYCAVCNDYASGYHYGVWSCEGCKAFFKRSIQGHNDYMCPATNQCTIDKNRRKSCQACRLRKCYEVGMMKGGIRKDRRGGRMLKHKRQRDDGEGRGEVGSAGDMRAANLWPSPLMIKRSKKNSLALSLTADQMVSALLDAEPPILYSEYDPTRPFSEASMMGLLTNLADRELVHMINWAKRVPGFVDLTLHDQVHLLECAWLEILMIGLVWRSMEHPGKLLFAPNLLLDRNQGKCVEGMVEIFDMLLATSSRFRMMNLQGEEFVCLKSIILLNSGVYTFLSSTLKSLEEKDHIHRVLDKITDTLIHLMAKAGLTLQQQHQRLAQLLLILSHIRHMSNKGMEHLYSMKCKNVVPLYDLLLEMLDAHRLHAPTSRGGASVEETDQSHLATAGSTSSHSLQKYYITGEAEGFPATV
DNA dC->dU-editing enzyme APOBEC-3G (Homo sapiens), sequence (Q9HC16 whole entry, looked up): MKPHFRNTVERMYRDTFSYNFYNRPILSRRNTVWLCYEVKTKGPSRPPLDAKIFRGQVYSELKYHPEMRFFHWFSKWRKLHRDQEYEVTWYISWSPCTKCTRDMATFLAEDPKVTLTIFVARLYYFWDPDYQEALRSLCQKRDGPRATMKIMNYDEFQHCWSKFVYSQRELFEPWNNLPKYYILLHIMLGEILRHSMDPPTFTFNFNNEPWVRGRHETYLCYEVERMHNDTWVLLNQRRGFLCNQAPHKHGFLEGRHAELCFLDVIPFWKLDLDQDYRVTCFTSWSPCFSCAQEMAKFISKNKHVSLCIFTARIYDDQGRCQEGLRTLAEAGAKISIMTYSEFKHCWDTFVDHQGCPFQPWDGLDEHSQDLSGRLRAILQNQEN
Androgen receptor (Homo sapiens), sequence (P10275 whole entry, looked up): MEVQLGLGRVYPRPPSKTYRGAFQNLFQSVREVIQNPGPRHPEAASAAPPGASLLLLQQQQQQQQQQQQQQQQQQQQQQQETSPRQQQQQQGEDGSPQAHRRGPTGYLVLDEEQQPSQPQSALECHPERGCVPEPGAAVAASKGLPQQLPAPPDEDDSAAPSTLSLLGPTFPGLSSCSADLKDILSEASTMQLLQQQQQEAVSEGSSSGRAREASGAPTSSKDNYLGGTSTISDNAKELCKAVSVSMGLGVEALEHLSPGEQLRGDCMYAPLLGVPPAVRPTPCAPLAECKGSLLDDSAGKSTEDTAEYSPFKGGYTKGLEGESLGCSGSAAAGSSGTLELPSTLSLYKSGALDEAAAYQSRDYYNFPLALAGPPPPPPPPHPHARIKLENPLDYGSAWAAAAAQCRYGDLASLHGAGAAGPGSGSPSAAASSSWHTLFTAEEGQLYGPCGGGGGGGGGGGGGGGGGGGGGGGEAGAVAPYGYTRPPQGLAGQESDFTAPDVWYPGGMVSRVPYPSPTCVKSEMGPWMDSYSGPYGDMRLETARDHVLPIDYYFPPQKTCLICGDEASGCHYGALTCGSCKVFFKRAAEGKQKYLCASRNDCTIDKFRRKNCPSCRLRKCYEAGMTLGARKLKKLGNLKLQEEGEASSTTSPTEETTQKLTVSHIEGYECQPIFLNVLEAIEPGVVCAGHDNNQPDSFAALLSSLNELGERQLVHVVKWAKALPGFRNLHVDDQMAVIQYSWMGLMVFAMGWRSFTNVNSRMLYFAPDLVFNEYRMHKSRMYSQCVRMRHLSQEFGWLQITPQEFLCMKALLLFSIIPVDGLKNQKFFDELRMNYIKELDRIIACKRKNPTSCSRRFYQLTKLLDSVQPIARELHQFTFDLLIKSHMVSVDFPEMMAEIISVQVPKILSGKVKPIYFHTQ

In the case of `CCOc1ccc(NC(C)=O)cc1`, the activation in assay [1] was 0.406% and 4.82%.
On to `c1ccc2nc(N3CCNCC3)ccc2c1`, for which, in assay [2], the compound was called inactive.
On to `O=C(CCl)c1ccc(Cl)cc1Cl`, for which the Potency result in assay [3] is “inactive”.
For `CCN(CC)CCOc1ccc(/C(=C(\Cl)c2ccccc2)c2ccccc2)cc1`, in assay [1], the activation is 1.52%.
For the compound `O=c1ccc2ccccc2o1`, in assay [1], the activation is 2.18% and -1.67%.
In the case of `COP(=S)(OC)Oc1ccc(Sc2ccc(OP(=S)(OC)OC)cc2)cc1`, in assay [3], the Potency entry was “inactive”. Further, in assay [4], the activation is -10.3%. The compound was called inactive in assay [5].
`CC/C(=C(/CC)c1ccc(O)cc1)c1ccc(O)cc1`: the activation in assay [1] is 2% and 5.54%.
`CC(O)COc1ccccc1` (configuration not stated): the activation in assay [1] was -2.72%.
Regarding `CN(C)c1ccc(C(=C2C=CC(=[N+](C)C)C=C2)c2ccc(N(C)C)cc2)cc1`, the activation in assay [1] is -3.58% and -3.47%.
Take `CN1[C@@H]2CC[C@H]1CC(OC(=O)c1cc(Cl)cc(Cl)c1)C2` (some centres not stated): the compound was called inactive in assay [2].
With `O=C1C(c2[nH]c3ccccc3c2O)=Nc2ccccc21`, the activation in assay [1] was 0.121%.
As to `COP(=O)(OC)OC=C(Cl)Cl`, the Potency result in assay [3] is “inactive”.
For `CN(C)C(=S)SSC(=S)N(C)C`, the Potency result in assay [6] and in assay [3] was “inactive” in each case. Also, the activation in assay [1] is 3.15%.
For the compound `O=C(Nc1ccc(Cl)cc1)Nc1ccc(Cl)c(Cl)c1`, the activation in assay [1] is 1.41%.
Regarding `C[C@@H]1C[C@@H]([C@H](O)CC2CC(=O)NC(=O)C2)C(=O)[C@@H](C)C1`, in assay [2], the outcome was inactive. The Potency entry in assay [7] was “inactive”. In addition, the activation in assay [1] was 0.176% and -1.82% and 1.78%.
With `c1ccc2[nH]c(-c3cscn3)nc2c1`, the activation in assay [1] was -0.341% and 3.24%.
`CC[n+]1c(-c2ccccc2)c2cc(N)ccc2c2ccc(N)cc21`: the Potency in assay [6] is 39.8 µM (active). The Potency result in assay [3] is “inactive”. Moreover, the activation in assay [1] is 9.69%.
On to `O=C1NCN(c2ccccc2)C12CCN(CCCOc1ccc(F)cc1)CC2`, for which the result in assay [2] was inactive.
Turning to `COc1ccc2cc3[n+](cc2c1OC)CCc1cc2c(cc1-3)OCO2`, in assay [1], the activation was -1.09%.
In the case of `CNC(=O)Oc1cccc2ccccc12`, the Potency entry in assay [3] and in assay [7] was “inactive” throughout. Moreover, the activation in assay [1] is -1.5%.
On to `Oc1ccc2[nH]cc(CCCCN3CC=C(c4ccccc4)CC3)c2c1`, for which the compound was called inactive in assay [2].
For the compound `C[C@H]1C(=O)O[C@@H]2CCN3CC=C(COC(=O)[C@](C)(O)[C@]1(C)O)[C@H]23`, the Potency result in assay [3] and in assay [7] was “inactive” in each case. Besides, the activation in assay [1] was 2.9%.
Turning to `O=C(OCc1ccccc1)c1ccc(O)cc1`, the activation in assay [1] was 1.11%.
With `Oc1c(Cl)cc(Cl)cc1Sc1cc(Cl)cc(Cl)c1O`, the activation in assay [1] was -0.242%.
On to `COCC(=O)N(c1c(C)cccc1C)C(C)C(=O)OC` (configuration not stated), for which the Potency result in assay [6] and in assay [7] was “inactive” each time. The activation in assay [1] was 3.52%.
`CN(C)C(=S)SC(=S)N(C)C`: the activation in assay [1] was 1.4%.
Consider `Cc1cc(C(C)(C)C)c(O)c(C(C)(C)C)c1`, for which, in assay [1], the activation is 9.91% and 2.64%.
As for `CCNc1nc(Cl)nc(NCC)n1`, the Potency result in assay [3] and in assay [7] was “inactive” throughout. The activation in assay [1] was -2%.
As to `Oc1ccc(Cl)cc1Cc1cc(Cl)ccc1O`, the compound was classed as inactive in assay [5]. For the same compound, in assay [7], the Potency is 7.94 µM (active). Moreover, the activation in assay [1] was 1.29%.
For `CCOc1ccccc1C(N)=O`, the activation in assay [1] is -0.664%.
Regarding `O=C(NC(=O)c1c(F)cccc1F)Nc1cc(Cl)c(OC(F)(F)C(F)C(F)(F)F)cc1Cl` (configuration not stated), the Potency result in assay [3] and in assay [7] was “inactive” in each case. Further, the activation is -6.9% in assay [4] and -0.875% in assay [1]. In addition, in assay [5], the compound was classed as inactive.
Take `O=C1c2cccc(O)c2C(=O)c2c(O)cccc21`: in assay [1], the activation is -5%.
For `N#Cc1nn(-c2c(Cl)cc(C(F)(F)F)cc2Cl)c(N)c1S(=O)C(F)(F)F` (configuration not stated), the Potency result in assay [6] and in assay [3] was “inactive” throughout. Further, the activation in assay [1] was 6.05%.
As for `CCOP(=S)(OCC)O/N=C(\C#N)c1ccccc1`, the activation in assay [1] was 8.69%.
For the compound `CCC(=O)O[C@H]1CC[C@H]2[C@@H]3CCC4=CC(=O)CC[C@]4(C)[C@H]3CC[C@]12C`, the Potency in assay [3] was 2.82 µM (active); in assay [4] it was 8.9 nM (active).
Turning to `Cc1ccc(O)cc1`, the activation in assay [1] was -0.678%.
Turning to `CCN(CC)C(=O)c1cccc(C)c1`, in assay [1], the activation was 0.006% and -2.52%.
